Values joined by “and” are separate entries in the source; they are usually repeats but may differ in a detail not shown here. Identical values can stand only once. Out of some 400,000 compounds screened, about 3,700 (0.93%) were called active. Inconclusive results (about 3%) are left out. Many of the other results were omitted from the sample, so actives are more common in it than they were. A number with no mark means an inactive call. Calls follow the shape of the dose curve; as a rule, active = well fitted inhibition curve with a large enough effect; inconclusive = small, poorly fitted or top-dose-only effect, or another doubt; inactive = no such curve, though single readings can be large or run the other way.
Each compound was assayed against Vitamin D3 receptor (Homo sapiens) (UniProt P11473) (assay: Inhibitors of the vitamin D receptor (VDR): qHTS). Conditions: VDR-SRC2-3 peptide fluorescence polarization, 2 h; max response, negative = inhibition: stronger effect = lower value.
Outline: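 FP read-out; VDR + SRC2-3 coactivator peptide; 23 nl compound by pintool; 2 h RT incubation; reagents held at 4 deg C, protected from light.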
% is scaled to controls: 0 for no effect and ±100 for the full control effect; potency is read from the fitted curve at half-maximal effect.

Chain of Vitamin D3 receptor (Homo sapiens) (P11473 whole entry, looked up): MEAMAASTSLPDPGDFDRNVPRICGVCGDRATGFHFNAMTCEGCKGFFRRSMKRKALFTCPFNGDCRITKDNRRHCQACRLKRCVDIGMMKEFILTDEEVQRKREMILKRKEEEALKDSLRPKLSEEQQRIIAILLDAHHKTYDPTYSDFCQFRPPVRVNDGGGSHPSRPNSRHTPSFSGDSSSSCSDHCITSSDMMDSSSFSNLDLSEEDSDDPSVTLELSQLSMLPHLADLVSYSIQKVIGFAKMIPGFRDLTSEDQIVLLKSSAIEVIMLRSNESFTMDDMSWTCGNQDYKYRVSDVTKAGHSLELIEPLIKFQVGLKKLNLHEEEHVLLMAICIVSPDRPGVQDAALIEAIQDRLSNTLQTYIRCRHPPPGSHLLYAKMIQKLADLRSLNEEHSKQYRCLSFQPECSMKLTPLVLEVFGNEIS

| Structure (SMILES) | Potency | max response, negative = inhibition |
| --- | --- | --- |
| COc1ccc2oc(-c3ccc(C)c(NC(=O)c4sc5ccccc5c4Cl)c3)nc2c1 | – | -13.7% |
| COc1cccc(-c2nc(Nc3ccncc3)c3ccccc3n2)c1 | – | 16.5% |
| CCOc1ccc2nc(N3CCC(C(=O)Nc4cc(C)ccc4C)CC3)sc2c1 | – | -0.819% |
| CCC(=O)Nc1ccc2nc(SCC(=O)N3CCc4ccccc43)sc2c1 | – | 13% |
| O=c1cc(CO)oc(C(Nc2cccc(C(F)(F)F)c2)c2ccccn2)c1O (stereo unspecified) | 50.1 µM (active) | – |
| CCCn1c2ccccc2c2cnn(CC(=O)N(CC)c3cc(C)ccc3C)c(=O)c21 | – | 3.02% |
| Cc1ccc(C(=O)COC(=O)C(Cc2c[nH]c3ccccc23)NC(=O)c2ccc(Br)cc2)cc1 (stereo unspecified) | – | 6.05% |
| CCC(=O)N1N=C(c2ccc(OC)cc2)CC1c1cn(-c2ccccc2)nc1-c1cccs1 (stereo unspecified) | – | -4.57% |
| CCOc1ccc(N(Cc2ccccc2)C(=O)c2nc(SCC)ncc2Cl)cc1 | – | 3.07% |
| Cc1cc(C)nc(NC(=O)/C=C/c2ccc(Cl)cc2)n1 | – | -4.04% |
| Cc1cccc(NC(=O)Cn2nc(-c3ccc(Cl)cc3)c3ccccc3c2=O)c1 | – | 4.43% |
| CCOC(=O)c1c(C)n(S(=O)(=O)c2ccc(C)cc2C)c2ccc(NS(=O)(=O)c3ccc(C)cc3C)cc12 | – | -7.13% |
| Cc1ccc(C)c(N2CCN(C(c3ccccc3)c3nnc(-c4ccccc4)o3)CC2)c1 (stereo unspecified) | – | 0% |
| O=C(CC1N=C2c3ccccc3N=C(SCc3cccc(Cl)c3)N2C1=O)NCc1ccc2c(c1)OCO2 (stereo unspecified) | – | 13.3% |
| CCCCN1C(=O)/C(=C(/C#N)C(N)=O)c2ccccc21 | 50.1 µM (active) | – |
| CC(=O)NCC(O)c1ccc([N+](=O)[O-])cc1 (stereo unspecified) | – | -16.9% |
| COc1ccccc1CNc1ncnc2ccc(-c3ccc4c(c3)OCO4)cc12 | – | -6.36% |
| Nc1ncc(S(=O)(=O)Nc2ccc(OC(F)(F)F)cc2)cn1 | – | 5.75% |
| COc1ccccc1CNC(=O)c1ccc(NC(=O)N2CC(C)Sc3ccccc32)cc1 (stereo unspecified) | – | -3.93% |

| Structure (SMILES) | Potency | max response, negative = inhibition |
| --- | --- | --- |
| C=CC(=O)c1ccc2ccccc2c1 | 1.78 µM (active) | – |
| O=C(O)c1ccc(CSc2nc3cccnc3n2Cc2cccc(F)c2)cc1 | – | 9.37% |
| O=C(O)CSc1ccc(S(=O)(=O)N2CCCC2)cn1 | – | 10.8% |
| O=C(COC(=O)Cc1ccc(F)cc1)Nc1cc(S(=O)(=O)N2CCOCC2)ccc1N1CCCC1 | – | 2.6% |
| COc1ccc(-n2c(SC)nc(O)cc2=O)cc1 | – | -7.87% |
| O=C(c1ccco1)N1CCC[C@@]2(CCN(c3ccccc3)C2)C1 | 44.7 µM (active) | – |
| CC1CCN(c2nc3ccc(C(=O)N4CCN(c5ccccc5)CC4)cc3s2)CC1 | – | 19.1% |
| CCOc1ccccc1CNC(=O)c1cnc2c(-c3ccc(OCC)c(OCC)c3)c(C)nn2c1C | – | 12.6% |
| N#Cc1c(C(F)(F)F)cc(-c2ccc(Cl)cc2)nc1SCC(=O)O | – | -2.18% |
| Cc1nc([N+](=O)[O-])nn1C12CC3CC(CC(Br)(C3)C1)C2 | 20 µM (active) | – |
| COc1ccc(NC(=O)c2ccco2)cc1NC(=O)COc1ccc(C)c(C)c1 | – | 5.81% |
| Cc1cccc(CS(=O)(=O)c2ncc(Cl)c(C(=O)Nc3ccc(F)cc3)n2)c1 | 50.1 µM (active) | – |
| COc1ccc(-c2onc(C)c2C)cc1S(=O)(=O)NCC1CCN(Cc2cccc(F)c2)CC1 | – | -0.795% |
| Cc1ccc(OCC(=O)Nc2ccc(OCc3cc(=O)n4c(C)csc4n3)cc2)cc1C | – | -8.2% |
| C[C@H]1CCC[C@@]2(C)CCCC[C@]12O | – | 0.107% |
| Cc1cccc(NC(=O)CSc2nc(-c3ccco3)cc(C(F)(F)F)n2)c1C | – | -20.2% |
| COc1ccc(-c2cc(C(=O)NC(Cc3c[nH]c4ccccc34)C(=O)O)c(C)o2)cc1OC (stereo unspecified) | 44.7 µM (active) | – |
| O=C(c1ccc2c(=O)n(Cc3ccco3)c(=S)[nH]c2c1)N1CCCC1 | – | -15.6% |
| Cc1cc(C)cc(Oc2nc3c(C)cccn3c(=O)c2/C=C(\C#N)C(=O)NC2CCS(=O)(=O)C2)c1 (stereo unspecified) | 20 µM (active) | – |

| Structure (SMILES) | Potency | max response, negative = inhibition |
| --- | --- | --- |
| Nc1ccc2c(c1)C(O)c1ccc(Cl)cc1-2 (stereo unspecified) | – | 1.49% |
| CCCCCCCCCCCCCCCCO | – | 0.1% and 6.37% |
| COc1ccc(CCNC(=O)c2ccc(CSCc3ccc(C)cc3)o2)cc1OC | – | 9.55% |
| O=C(CSc1nnc(-c2ccccc2F)o1)Nc1cccc(C(F)(F)F)c1 | – | -10.5% |
| FC(F)(F)C1CCCN(c2nsc3ccccc23)C1 (stereo unspecified) | 20 µM (active) | – |
| Cc1cc(C(=O)Nc2cccc(C(F)(F)F)c2)c2c(C)nn(-c3cccc(F)c3)c2n1 | – | -0.555% |
| Cc1c(-c2nc(-c3ccc4c(c3)OCO4)no2)nnn1-c1ccc(Br)cc1F | – | 14.1% |
| CCOC(=O)c1ccc(N2C(=O)c3n[nH]c(-c4ccco4)c3C2c2ccc(O)cc2)cc1 (stereo unspecified) | – | -8.24% |
| COc1ccc(Nc2nc(-c3cccnc3)nc3ccccc23)cn1 | 70.8 µM (active) | – |
| COC(=O)c1sc(-c2ccc(C(C)(C)C)cc2)cc1NC(=O)/C=C/C(=O)O | 28.2 µM (active) | – |
| Cc1ccc(N2CCN(C(=O)c3cccs3)CC2)c(C)c1 | – | 7.64% |
| CCCN(CCC)CCCNC(=O)Cn1cc2c(n1)-c1c(oc(C(=O)N3CCCC3)c1C)CC2 | – | 4.81% |
| COc1cc(Nc2nc(-c3ccc(OC)c(OC)c3)nc3ccccc23)cc(OC)c1 | – | 19% |
| COc1cccc(N2CCN(S(=O)(=O)c3ccc4c(c3)CCCN4C(C)=O)CC2)c1 | – | 4.58% |
| Cc1ccc(SC(CC(=O)c2ccc(C(C)(C)C)cc2)C(=O)O)cc1 (stereo unspecified) | 20 µM (active) | – |
| CCN(CC)c1ccc(NC(=O)Cn2nc3c(cc2=O)CCCC3)c(C)c1 | – | 2.95% |
| Nc1ccc2c(c1)C(=Cc1cccnc1)c1ccccc1-2 | – | -7.1% |
| COc1ccc(Cl)cc1NC(=O)CSc1nc(-c2cccs2)cc(C(F)(F)F)n1 | – | -17% |

From PubChem BioAssay AID504847 (National Center for Advancing Translational Sciences (NCATS), 2011)
